In PubChem BioAssay AID624117 (National Center for Advancing Translational Sciences (NCATS), 2012):
Results filed as inconclusive are left out. Calls follow the shape of the dose curve; as a rule, active = well fitted curve in the direction sought with a large enough effect; inconclusive = small, poorly fitted or top-dose-only effect, or another doubt; inactive = no such curve, though single readings can be large or run the other way.

Assay: qHTS Assay for Rab9 Promoter Activators: Hit Validation Using Renilla Luciferase Read-Out; also: % of control where 0% means no effect
Settings: Huh7 NPC1 promoter Renilla luciferase reporter, 24 h; series mostly up to 76.9 µM; activation (negative = inhibition): at the top concentration
From the text: Niemann Pick Type C (NPC) is a rare neurodegenerative lipidosis that is characterized by lipid storage in the endosomal/lysosomal system. Treatment modalities for this devastating disease are currently non-existent due to the severe obstacles associated with accessing the central nervous system with proteins or genes. The majority of mutations causing NPC disease are missense mutations that are distributed throughout the length of the NPC1 protein, with the most prevalent being the I1061T allele. Although NPC1 mutant proteins may be functional, they are typically trapped in the ER due to misfolding. […] We have developed and optimized a cell based renilla luciferase reporter assay in 1536 well format for the identification of up-regulators of the mutant NPC1 promoter. This assay presents data on the validation of hits from the primary screen, which used a firefly luciferase read-out. NIH Chemical Genomics Center [NCGC] NIH Molecular Libraries Probe Production centers Network [MLPCN] MLPCN Grant: MH089375 Assay Submitter (PI): Yiannis A. Ioannou
Huh7 cells stably expressing NPC promoter-luciferase will be seeded at 1,500 cells/well in 5 uL in 1,536-well white opaque plates with 23 nL/well of compound in DMSO solution. The assay plates will be incubated at 37 deg C for 24 hours, after which 3 uL/well BriteLite plus luciferase detection reagent mixture (Perkin Elmer) will be added. Luminescence signal will be measured in a ViewLux plate reader (Perkin Elmer) after a 10 minute incubation at the room temperature.

Activation (negative = inhibition), inactive:
COCc1cc(C)nc(N/N=C/c2ccc(-c3ccc(Cl)cc3[N+](=O)[O-])o2)c1C#N -12.3%
CCOCC(=O)Nc1c(C(=O)Nc2ccc3c(c2)OCCO3)oc2ccccc12 -20.3%
Cc1ccccc1NC(=O)Cc1nc(COC(=O)CC(C)c2ccccc2)cs1 (stereo not given) 2.23%
OCCC1CN(Cc2nc3ccccc3s2)CCN1C1CCCC1 (stereo not given) 0.367%
CC(C)(C)C(=O)NC(=S)Nc1ccccc1F 22.6%
Cc1cccc(N2CCN(C(=S)c3ccccc3)CC2)c1 1.13%
COc1ccc(NC(=O)CN(C)C(=O)c2ccc(=O)[nH]c2)cc1 3.53%
CCOC(=O)C1(Cc2cccc(Cl)c2)CCCN(C(=O)CCSC)C1 (stereo not given) -4.4%
COc1ccc(-c2cc(C(=O)Nc3ccccc3F)on2)cc1 1.74%
COc1ccc(/C=C\C(=O)c2c(O)ccc3c(C)cc(=O)oc23)cc1OC -59.8%
CCOc1ccc(CNC(=O)C2CCCN(S(C)(=O)=O)C2)cc1OC (stereo not given) -4.35%
Cc1nnc2n(c1=O)N=C(c1ccc(Cl)cc1)CS2 -12.3%
O=C(NC(=S)Nc1ccc(CN2CCCCC2)cc1)c1cc2ccccc2o1 9.7%
CC(=O)Nc1ccc(-c2csc(Nc3ncccn3)n2)cc1 -9.77%
CCC1=[N+](CC(=O)c2ccc(C)cc2)CCn2cccc21 -5.44%
CC(=O)Nc1ccc(NC(=O)COc2ncnc3ccccc23)cc1 5.67%
Cc1ccc2c(c1)sc1nc(=O)n(-c3ccccc3)c(=O)n12 -17.1%
COc1ccc(-n2c(N)c(C(=O)NCc3ccco3)sc2=S)cc1 -2.97%
O=C(C1COc2ccccc2O1)N1CCN(S(=O)(=O)c2ccccc2)CC1 (stereo not given) 5.12%
COC(=O)c1ccccc1NC(=O)c1ccc(-c2ccc(Br)cc2)o1 -44.9%
O=C(c1cc2cc([N+](=O)[O-])ccc2oc1=O)n1cccn1 -1.56%
Cc1ccc(C(=O)Nc2ccc(N3CCN(C)CC3)nc2)cc1 -2.51%
CC(C)C(NC(=O)c1ccc([N+](=O)[O-])cc1Cl)C(=O)N1CCCC1 (stereo not given) 1.06%
COC(=O)c1ccc(NC(=O)c2ccc3nc(C)sc3c2)cc1 7.49%
CCN(CC(=O)N(CC(C)C)c1c(N)n(CC(C)C)c(=O)[nH]c1=O)Cc1nc2ccccc2c(=O)[nH]1 -6.08%
O=C(CCNC(=O)c1ccc(Br)o1)NCc1ccc(Cl)cc1 -2.1%
COCC1CCN(C(=O)c2ccc3oc(Cc4ccccc4)nc3c2)C1 (stereo not given) 3.34%
COCCNC(=O)Cn1nc(-c2ccccc2)c2ccccc2c1=O -22.4%
Nc1nc(SCCO)[nH]c(=O)c1NC(=O)c1ccco1 10.2%
Cc1ccc(N=Cc2sc(O)c3ccccc23)c(C)c1 1.85%
Cc1ccccc1NC(=O)CSc1ccc(-c2cccnc2)nn1 -0.363%
CCOC(=O)c1ccc(NC(=O)Oc2cc(C)c(Cl)cc2C(C)C)cc1 -2.91%
NCCOc1ccccc1-c1ccccc1 -3.48%
COc1ccc(-c2noc(N3CCCC(C(=O)Nc4ccccc4F)C3)n2)cc1 (stereo not given) -14.1%
CC(=O)c1cccc(NC(=O)N2CCOCC2)c1 -0.773%
O=C(CCCOc1ccc(Cl)cc1)N1CCCCC1 -3.94%
O=C(N/N=C/c1ccc(-c2ccc(Br)cc2)o1)c1ccc2c(c1)OCO2 -12.6%
Cc1ccc(C(=O)NC2CCN(CC(=O)Nc3c(C)cc(C)cc3C)CC2)cc1 -2.1%
COCCNC(=O)CN1C(=O)NC(c2ccccc2)(c2ccccc2)C1=O 2.14%
Brc1ccccc1-c1nnc(CSc2nnc3sc4ccccc4n23)o1 -3.13%
